# Test results from the supplement of paper PMC3342239.
# Where a name gives a salt, the structure may show the parent alone.
# System: Saccharomyces cerevisiae
# Assay: fraction of cells in G1 phase (DNA content, flow cytometry); higher = more cells with unreplicated DNA (G1 delay)
# Details: temperature: 30 C; YPD; JTY2953 pdr5 snq2 (sensitized); drug added to: cultures diluted from stationary phase; 6-7 h
# How it was run: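 S. cerevisiae in YPD at 30°C was treated with library drugs, with DMSO-only wells as reference. Sensitized JTY2953 cultures diluted 1∶200 from overnight received a final 20 µg/ml and were fixed after 6–7 h; other runs dosed dividing JTY2953 (fixed 6 h later) or BY4741 (4.33 h later). Ethanol-fixed cells were stained with SYTOX Green and 10,000 events read by flow cytometry. G1 fraction is the Dean-Jett-Fox G1 peak area over G1 plus G2/M areas.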
row,Structure (SMILES),fraction of cells in G1 phase
1,CC(C)(C)NC[C@H](O)COc1nsnc1N1CCOCC1 [Timolol maleate (s)] (63.2061 µM),0.499
2,CC1(C)S[C@@H]2[C@H](NC(=O)[C@H](N)c3ccccc3)C(=O)N2[C@H]1C(=O)O [Ampicillin trihydrate] (57.2391 µM),0.497
3,CC(=O)OCC(CCn1cnc2cnc(N)nc21)COC(C)=O [Famciclovir] (62.2396 µM),0.505
4,Clc1ccc2c(c1)CCc1cccnc1C2=C1CCNCC1 [Desloratadine] (64.3439 µM),0.5
5,Clc1ccc2nsnc2c1NC1=NCCN1 [Tizanidine HCl] (78.8287 µM),0.504
6,CN(C)CCCSc1ccccc1NC(=O)/C=C/c1ccccc1 [Cinanserin] (58.7387 µM),0.456
7,COC(=O)N[C@H](C(=O)N[C@@H](Cc1ccccc1)[C@@H](O)CN(Cc1ccc(-c2ccccn2)cc1)NC(=O)[C@@H](NC(=O)OC)C(C)(C)C)C(C)(C)C [Atazanavir] (28.3739 µM),0.525
8,CCN1CCC[C@H]1CNC(=O)c1cc(S(N)(=O)=O)ccc1OC [Sulpiride s (-)] (58.5768 µM),0.482
9,COc1ccc(Cl)cc1C(=O)NCCc1ccc(S(=O)(=O)NC(=O)NC2CCCCC2)cc1 [Glyburide] (40.4847 µM),0.531
10,CC(C)C[C@H](NC(=O)[C@H](Cc1ccccc1)NC(=O)c1cnccn1)B(O)O [Bortezomib] (52.0499 µM),0.4
11,CC[C@@H]1C(=O)OC[C@@H]1Cc1cncn1C [Pilocarpine HCl] (96.0327 µM),0.526
